Experimental data as given in PubChem BioAssay (Tox21).
Where “and” joins values, the source holds several entries; their conditions need not be identical. Equal values may be shown once. Records with an inconclusive call do not appear. A call without a number means that no potency is given here. Some compounds were tested as several samples or in several runs, with calls that do not always agree. Calls of active or inactive are those of the source. Unless noted, calls come from the whole dose curve.

How the values were obtained:
[1] = Nuclear factor erythroid 2-related factor 2/antioxidant responsive element (Nrf2/ARE) small molecule agonists: qHTS cell viability counter screen in human keratinocytes (AID 1919968; active = well fitted curve in the direction sought with a large enough effect in the repeat runs; an effect the other way counts as inactive or inconclusive; note: nearly all actives have a fitted effect of over 55% in size; note: potency is the fitted concentration of half-maximal effect)
How it was run: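 Measured as CellTiter-Fluor fluorescence, this readout tracks cytotoxicity in the same wells as the ARE-luciferase screen. HaCaT reporter cells (1,500/well) received compounds after a 5 h pre-incubation and were exposed for 23 h.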

[2] = Nuclear factor erythroid 2-related factor 2/antioxidant responsive element (Nrf2/ARE) small molecule agonists: luciferase reporter gene qHTS assay in human keratinocytes (AID 1919969); note: nearly all actives have a fitted effect of over 35% in size; note: potency is the fitted concentration of half-maximal effect
[3] = target: Gonadotropin-releasing hormone receptor (Homo sapiens) (UniProt P30968); assay: Human gonadotropin-releasing hormone receptor (GnRHR) small molecule agonists, calcium flux assay in GnRHR-HEK293 cells (AID 1920063); note: nearly all actives have a fitted effect of over 35% in size
How it was run: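 Fluorescence kinetics (480 nm excitation, 540 nm emission; 3 min, 1 s steps) report calcium mobilisation in human GnRHR-HEK293 cells in agonist mode. Dye incubation: 1 h, 37 C.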

[4] = target: KiSS-1 receptor (Homo sapiens) (UniProt Q969F8); assay: Human kisspeptin (KISS1R) small molecule agonists, calcium flux assay in KISS1R-HEK293 cells (AID 1920064; active = well fitted curve in the direction sought with a large enough effect in the repeat runs; an effect the other way counts as inactive or inconclusive)
How it was run: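 Measures KISS1R agonism through calcium-sensitive dye fluorescence in stably transfected HEK293 cells, read for 3 min after pin-tool compound delivery; 15-point titrations in triplicate.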

[5] = G protein-coupled receptor (GPCR) small molecule agonists, calcium flux assay: HEK293 wild type cell line counter screen (AID 1920065)
How it was run: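 Readout: fluorescence at 480 nm excitation/540 nm emission, sampled at 1 s intervals for 3 min. Cells had been cultured 18 h, then dye-loaded 1 h at 37 C before compound or ATP addition.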

[6] = p53 small molecule agonists, cell-based qHTS assay with human liver microsomes: qHTS cell viability counter screen (AID 1963579); note: nearly all actives have a fitted effect of over 45% in size; note: potency is the fitted concentration of half-maximal effect
How it was run: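 Cells carrying the p53 response-element beta-lactamase reporter are treated for 16 h at 37 C with test compounds in the presence of human liver microsomes and NADPH (both 0.5 mg/mL final); ATP-based CellTiter-Glo luminescence then reports viability.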

[7] = p53 small molecule agonists, cell-based qHTS assay with rat liver microsomes: qHTS cell viability counter screen (AID 1963580); note: nearly all actives have a fitted effect of over 45% in size; note: potency is the fitted concentration of half-maximal effect
How it was run: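 p53RE-bla HCT-116 cells (4,000/well) rested 5 h at 37 C, then given Tox21 compounds in DMSO with rat liver microsomes (0.5 mg/mL final) plus NADPH (0.5 mg/mL final) for 16 h at 37 C. Viability read by CellTiter-Glo luminescence after 30 min at room temperature.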

[8] = p53 small molecule agonists, cell-based qHTS assay: qHTS cell viability counter screen (AID 1963581); note: nearly all actives have a fitted effect of over 45% in size; note: potency is the fitted concentration of half-maximal effect
How it was run: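 In the same plates used for the p53 bla reporter, HCT-116 cells given compounds for 16 h at 37 C received CellTiter-Glo; luminescence was recorded 30 min later at room temperature.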

[9] = p53 small molecule agonists, cell-based qHTS assay (AID 1963582; active = well fitted activation curve with a large enough effect in the signal ratio in the repeat runs, not every such curve was filed as active; the % refers to the signal ratio)
How it was run: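 Compounds are pin-transferred in DMSO onto p53RE-bla cells and incubated 16 h at 37 C. The B/G FRET beta-lactamase substrate is then applied for 2 h at RT and fluorescence recorded.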

[10] = target: 5-hydroxytryptamine receptor 2A (Homo sapiens) (UniProt P28223); assay: 5-hydroxytryptamine receptor 2A (HTR2A) small molecule antagonists, cell-based qHTS assay (AID 1963586); note: nearly all actives have a fitted effect of over 45% in size
How it was run: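 Antagonist-mode intracellular calcium assay: DOI (4 nM) added after 5 min compound pre-incubation at room temperature to dye-loaded HTR2A-CHO cells. Fluorescence followed for 3 min, sampled every second.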

[11] = target: 5-hydroxytryptamine receptor 2A (Homo sapiens) (UniProt P28223); assay: 5-hydroxytryptamine receptor 2A (HTR2A) small molecule agonists, cell-based qHTS assay (AID 1963587); note: nearly all actives have a fitted effect of over 30% in size; note: potency is the fitted concentration of half-maximal effect
How it was run: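 HTR2A-CHO cells, plated 18 h at 37 C/5% CO2, dye-loaded 1 h at 37 C; compounds in DMSO added by pin tool (agonist mode). Intracellular calcium flux read as kinetic fluorescence on FDSS over 2 min at 1 s intervals.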

[12] = target: Muscarinic acetylcholine receptor M1 (Homo sapiens) (UniProt P11229); assay: Cholinergic receptor muscarinic 1 (CHRM1) small molecule antagonists, cell-based qHTS assay (AID 1963588); note: nearly all actives have a fitted effect of over 40% in size
How it was run: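 CHRM1-CHO calcium-flux assay, antagonist mode. Cells were seeded 18 h, dye-loaded 1 h at 37 C and given compound for 5 min at RT, then acetylcholine was added at 50nM. FDSS fluorescence was read 3 min; 15 concentrations, three runs.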

[13] = target: Muscarinic acetylcholine receptor M1 (Homo sapiens) (UniProt P11229); assay: Cholinergic receptor muscarinic 1 (CHRM1) small molecule agonists, cell-based qHTS assay (AID 1963589); note: nearly all actives have a fitted effect of over 35% in size; note: potency is the fitted concentration of half-maximal effect
How it was run: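 Each compound was tested at 15 concentrations across three independent runs on dye-loaded CHO cells stably expressing human CHRM1, reading intracellular calcium fluorescence kinetically at 1 sec intervals.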

[14] = cAMP Responsive Elements (CRE) small molecule agonists, cell-based qHTS assay (AID 1963590)
How it was run: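 Cell line: CRE-bla HEK 293T; medium DMEM/10% dialyzed FBS/0.1 mM NEAA/1 mM pyruvate/25 mM HEPES; 3 h compound exposure; beta-lactamase FRET readout after 2 h substrate loading at RT.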

[15] = cAMP Responsive Elements (CRE) small molecule antagonists, cell-based qHTS assay (AID 1963591; active = well fitted inhibition curve with a large enough effect in the signal ratio in the repeat runs, not every such curve was filed as active; the % refers to the signal ratio)
How it was run: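 Inhibition of NKH477-driven (0.25 uM final) CRE-beta-lactamase signal in HEK293T cells, 3 h compound exposure at 37 °C, detected by FRET substrate fluorescence.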

[16] = target: Beta-2 adrenergic receptor (Homo sapiens) (UniProt P07550); assay: Adrenergic beta2 receptor (ADRB2) small molecule antagonists, cell-based qHTS assay (AID 1963592); note: nearly all actives have a fitted effect of over 50% in size; note: potency is the fitted concentration of half-maximal effect
How it was run: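 Cells (CHO, stable ADRB2 overexpression) incubated 18-20hr at 37C; compounds added from DMSO; agonist mix (1nM isoproterenol, 100uM IBMX, 25uM Ro-20-1724) added; 0.5hr RT; d2-cAMP and anti-cAMP-cryptate added; 1hr RT; 665/615 nm read.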

[17] = target: D(2) dopamine receptor (Homo sapiens) (UniProt P14416); assay: Dopamine D2 receptor (DRD2) small molecule agonists, cell-based qHTS assay (AID 1963594); note: nearly all actives have a fitted effect of over 35% in size
How it was run: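 HEK293 cells stably expressing DRD2 were cultured 24 h at 37 C, then given Ro20-1724 (0.1 mM final) and compounds for 10 min at room temperature. NKH477 (200nM) was then added for 30 min. cAMP was read by HTRF.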

[18] = target: D(2) dopamine receptor (Homo sapiens) (UniProt P14416); assay: Dopamine D2 receptor (DRD2) small molecule antagonists, cell-based qHTS assay (AID 1963595; active = well fitted inhibition curve with a large enough effect in the signal ratio in the repeat runs, with a control signal flat; the % refers to the signal ratio; note: potency is the fitted concentration of half-maximal effect)
How it was run: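 HEK293 cells stably expressing DRD2 were preincubated with 0.1 mM Ro20-1724, then with compound for 10 min at room temperature. Cells were stimulated with 200 nM NKH477 plus 12 nM quinpirole for 30 min, and cAMP was read by HTRF.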

[19] = p53 small molecule agonists, cell-based qHTS assay with rat liver microsomes (AID 1963578)
How it was run: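 Read-out is beta-lactamase reporter fluorescence (LiveBLAzer, 2 h, room temperature, dark) in p53RE-bla cells treated 16 h at 37 C with compound, rat liver microsomes and NADPH, both 0.5 mg/mL final.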

[20] = target: Beta-2 adrenergic receptor (Homo sapiens) (UniProt P07550); assay: Adrenergic beta2 receptor (ADRB2) small molecule agonists, cell-based qHTS assay (AID 1963593);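 note: CHO cells stably overexpressing human ADRB2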
How it was run: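 CHO cells stably over-expressing ADRB2 were plated overnight at 37C, then dosed with compounds plus a stimulation mix containing 100uM IBMX and 25uM Ro-20-1724 for 0.5hr at room temperature. cAMP was measured by HTRF competition, 1hr.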

Chain of Beta-2 adrenergic receptor (Homo sapiens) (P07550 whole entry, looked up): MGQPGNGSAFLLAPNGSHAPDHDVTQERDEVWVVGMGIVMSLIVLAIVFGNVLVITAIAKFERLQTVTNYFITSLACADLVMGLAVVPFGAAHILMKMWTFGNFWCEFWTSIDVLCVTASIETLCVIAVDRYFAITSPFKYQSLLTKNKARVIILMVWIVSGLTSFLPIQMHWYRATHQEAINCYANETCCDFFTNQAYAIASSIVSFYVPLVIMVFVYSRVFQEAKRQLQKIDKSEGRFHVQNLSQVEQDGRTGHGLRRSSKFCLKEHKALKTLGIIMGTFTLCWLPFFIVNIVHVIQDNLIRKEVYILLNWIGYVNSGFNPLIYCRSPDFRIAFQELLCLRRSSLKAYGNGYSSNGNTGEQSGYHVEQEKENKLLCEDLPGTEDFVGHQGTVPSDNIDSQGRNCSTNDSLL
Chain of Muscarinic acetylcholine receptor M1 (Homo sapiens) (P11229 whole entry, looked up): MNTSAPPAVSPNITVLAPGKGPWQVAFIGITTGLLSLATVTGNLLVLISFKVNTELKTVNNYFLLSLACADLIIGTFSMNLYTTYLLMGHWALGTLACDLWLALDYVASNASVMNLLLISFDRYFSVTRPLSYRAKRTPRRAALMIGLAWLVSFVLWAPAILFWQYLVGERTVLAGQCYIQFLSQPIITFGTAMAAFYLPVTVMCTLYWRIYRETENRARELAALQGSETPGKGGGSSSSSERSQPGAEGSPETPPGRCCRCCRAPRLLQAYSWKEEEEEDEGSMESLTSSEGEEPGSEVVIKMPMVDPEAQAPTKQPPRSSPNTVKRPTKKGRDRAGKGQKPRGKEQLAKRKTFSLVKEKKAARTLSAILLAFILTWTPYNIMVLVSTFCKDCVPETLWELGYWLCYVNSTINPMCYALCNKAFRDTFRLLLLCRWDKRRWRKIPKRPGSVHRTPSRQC
Chain of KiSS-1 receptor (Homo sapiens) (Q969F8 whole entry, looked up): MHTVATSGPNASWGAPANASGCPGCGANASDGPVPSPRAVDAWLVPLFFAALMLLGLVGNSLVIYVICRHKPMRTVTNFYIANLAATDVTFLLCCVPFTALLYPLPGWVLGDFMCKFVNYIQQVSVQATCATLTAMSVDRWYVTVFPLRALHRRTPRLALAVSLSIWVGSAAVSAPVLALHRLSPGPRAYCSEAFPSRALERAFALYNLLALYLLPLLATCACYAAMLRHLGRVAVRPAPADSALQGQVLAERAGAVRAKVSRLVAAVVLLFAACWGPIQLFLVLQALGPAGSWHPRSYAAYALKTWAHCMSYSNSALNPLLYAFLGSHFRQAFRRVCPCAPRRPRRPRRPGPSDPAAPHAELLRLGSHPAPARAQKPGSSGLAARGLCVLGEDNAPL
Chain of Gonadotropin-releasing hormone receptor (Homo sapiens) (P30968 whole entry, looked up): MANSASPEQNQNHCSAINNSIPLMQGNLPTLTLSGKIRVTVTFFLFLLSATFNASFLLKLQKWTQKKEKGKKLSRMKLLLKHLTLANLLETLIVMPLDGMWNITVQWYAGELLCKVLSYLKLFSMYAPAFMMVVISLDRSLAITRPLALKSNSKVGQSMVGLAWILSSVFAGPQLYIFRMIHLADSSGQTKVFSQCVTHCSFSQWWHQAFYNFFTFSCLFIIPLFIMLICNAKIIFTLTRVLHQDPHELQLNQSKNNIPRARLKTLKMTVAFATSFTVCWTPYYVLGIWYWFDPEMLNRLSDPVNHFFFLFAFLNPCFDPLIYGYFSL
Chain of D(2) dopamine receptor (Homo sapiens) (P14416 whole entry, looked up): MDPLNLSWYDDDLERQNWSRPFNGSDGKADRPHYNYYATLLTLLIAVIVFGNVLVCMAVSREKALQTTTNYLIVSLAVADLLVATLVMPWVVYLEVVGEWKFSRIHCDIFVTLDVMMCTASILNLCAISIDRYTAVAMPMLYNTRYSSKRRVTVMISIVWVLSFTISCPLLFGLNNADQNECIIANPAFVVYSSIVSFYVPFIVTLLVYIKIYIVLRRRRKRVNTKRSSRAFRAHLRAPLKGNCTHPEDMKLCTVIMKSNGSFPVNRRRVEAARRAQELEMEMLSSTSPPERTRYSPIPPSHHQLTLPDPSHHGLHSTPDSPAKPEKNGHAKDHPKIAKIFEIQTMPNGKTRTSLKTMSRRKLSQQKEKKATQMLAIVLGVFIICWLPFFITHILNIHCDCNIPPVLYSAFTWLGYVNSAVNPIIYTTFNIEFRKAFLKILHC
Chain of 5-hydroxytryptamine receptor 2A (Homo sapiens) (P28223 whole entry, looked up): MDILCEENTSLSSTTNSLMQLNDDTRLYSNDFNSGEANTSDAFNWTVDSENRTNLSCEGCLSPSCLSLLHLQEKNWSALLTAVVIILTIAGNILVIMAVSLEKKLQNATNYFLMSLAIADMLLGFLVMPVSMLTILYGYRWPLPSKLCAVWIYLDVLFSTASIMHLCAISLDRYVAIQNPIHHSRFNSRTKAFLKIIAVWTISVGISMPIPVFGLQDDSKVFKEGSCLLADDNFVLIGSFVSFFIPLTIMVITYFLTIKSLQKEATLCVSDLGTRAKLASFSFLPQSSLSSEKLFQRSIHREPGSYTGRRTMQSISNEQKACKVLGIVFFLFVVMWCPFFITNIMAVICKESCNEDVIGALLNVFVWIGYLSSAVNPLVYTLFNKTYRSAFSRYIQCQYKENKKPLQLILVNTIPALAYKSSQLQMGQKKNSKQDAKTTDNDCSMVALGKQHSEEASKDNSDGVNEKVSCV

SMILES	Potency [1]	Potency [2]	Potency [3]	Potency [4]	Potency [5]	Potency [6]	Potency [7]	Potency [8]	Potency [9]	Potency [10]	Potency [11]	Potency [12]	Potency [13]	Potency [14]	Potency [15]	Potency [16]	Potency [17]	Potency [18]	Potency [19]	Potency [20]
CCOS(=O)(=O)OCC	inactive	68.7 µM (active) and inactive	inactive	inactive	inactive	inactive	inactive	inactive	inactive	inactive	inactive	inactive	inactive	inactive	inactive	inactive	inactive	inactive		
O=Cc1ccco1	inactive	inactive	inactive	inactive	inactive	inactive	inactive	inactive	inactive	inactive	inactive	inactive	inactive	inactive	inactive	inactive		inactive	inactive	
COP(=S)(OC)Oc1ccc([N+](=O)[O-])cc1	inactive	inactive	inactive	inactive	inactive	inactive	inactive	inactive	inactive	inactive	inactive	inactive		inactive	inactive	inactive		inactive		inactive
Cc1ccc(N)cc1Cl	inactive	inactive	inactive	inactive	inactive	inactive	inactive	inactive		inactive	inactive	inactive	inactive	inactive	inactive	inactive	inactive	inactive		inactive
CC(C=O)Cc1ccc2c(c1)OCO2 (centres undefined)	inactive	inactive	inactive	inactive	inactive	inactive	inactive	inactive	inactive		inactive		inactive	inactive	inactive	inactive	inactive	inactive	inactive	
CCOC(=O)CC(SP(=O)(OC)OC)C(=O)OCC (centres undefined)	inactive	inactive and 61.1 µM (active)	inactive	inactive	inactive	inactive	inactive	inactive	inactive	inactive	inactive	inactive		inactive	inactive	inactive		inactive		
CC(C)C1(C)N=C(c2nc3ccccc3cc2C(=O)O)NC1=O (centres undefined)	inactive	inactive	inactive	inactive	inactive	inactive	inactive	inactive	inactive	inactive	inactive	inactive		inactive	inactive	inactive		inactive	inactive	
Oc1cc(Cl)ccc1Oc1ccc(Cl)cc1Cl	22.2 µM (active) and 29.8 µM (active)	inactive	inactive	inactive	inactive	16.6 µM (active) and inactive	37.2 µM (active) and inactive	26.3 µM (active)	inactive	inactive	35.5 µM (active)	inactive	inactive			52.6 µM (active)	inactive	55.8 µM (active)		
N#CC(Br)Br	inactive	inactive	inactive	inactive	inactive	inactive	inactive	inactive		inactive	inactive	inactive	inactive	inactive	inactive	inactive	inactive	inactive		inactive
Nc1ccc(-c2ccc(N)c(N)c2)cc1N	inactive	inactive and 68.6 µM (active)	inactive	inactive	inactive	inactive	inactive	inactive		inactive	inactive	inactive	inactive	inactive	inactive	inactive	inactive	inactive		
Oc1cc(Cl)c(Cl)cc1Cl	inactive	inactive	inactive	inactive	inactive	inactive	40.5 µM (active) and inactive	inactive		inactive	inactive	inactive	inactive		inactive	inactive	inactive	inactive		
CCC[N+]1(C)CCCC1	inactive	inactive	inactive	inactive	inactive	inactive	inactive	inactive		inactive	inactive		inactive and 24.3 µM (active) and 21.9 µM (active)	inactive	inactive	inactive	inactive	inactive		inactive
ClC(Cl)=C(Cl)C(Cl)=C(Cl)Cl	inactive	inactive	inactive	inactive	inactive	inactive	inactive	inactive		inactive	inactive	inactive	inactive	inactive	inactive		inactive	inactive		inactive
CC(C)C#N	inactive	inactive	inactive	inactive	inactive	inactive	inactive	inactive		inactive	inactive	inactive	inactive	inactive	inactive	inactive	inactive	inactive		
